From PubChem BioAssay AID847 (SRMLSC, 2007)
Hit rate of the full screen: of about 41,000 compounds, about 190 (0.46%) were called active. The list comes from a sample in which actives are over-represented; it also holds similar structures and randomly drawn compounds. Values without a mark were called inactive.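 The calls were made as follows: active = viability at or below the median of all test compounds minus 3 SD, in both replicates if run twice (cut at about 45% in these data); inconclusive = duplicate replicates that disagree with each other; inactive = viability above that cutoff in every replicate.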

Experiment: SK-BR-3 proliferation inhibitors, primary screen, cell-based, human, 24 h (AID 847);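 also: 100% = median untreated cell wells and 0% = median positive control drug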
Conditions: SK-BR-3 viability, CellTiter-Glo ATP luminescence, at 10 µM, active compounds read low

Compound | viability
CN(C)Cc1c(C#N)c2ccccc2n1C | 99.7%
CSc1nc(O)c(Cc2ccccc2)c(=O)[nH]1 | 88.2%
CC(C)C(NC(=O)c1cccc(S(=O)(=O)N2CCOCC2)c1)C(=O)NCCc1ccccn1 (stereo not given) | 84.8%
COc1cc(C(=O)Nc2nccs2)cc(OC)c1OC | 98.8%
O=S(=O)(O)c1nc2ccccc2n1Cc1ccc(Cl)cc1Cl | 98.8%
C=CCC(NCCCO)c1cccc(OC)c1OC (stereo not given) | 107%
CS(=O)(=O)N1CCN(C(=O)c2cc3ccccc3oc2=O)CC1 | 82.4%
Cc1ccc(S(=O)(=O)NCc2nc3ccccc3c(=O)n2N)cc1 | 87.3%
CC(=O)c1cc(-c2ccccc2)[nH]c1N1CCCC1 | 89.9%
NC(=O)C1CCN(C2OC(=O)c3ccccc32)CC1 (stereo not given) | 93.2%
CC(=O)N1CCC(C(=O)Nc2nc(-c3ccccc3)ns2)CC1 | 96.3%
O=C1NC(c2cc3c(cc2Cl)OCO3)Oc2ccccc21 (stereo not given) | 110%
Cc1ccc(C(C)C)c(OCc2nnc(SCC(=O)Nc3nccs3)n2C)c1 | 92.6%
COc1ccc(C2C(C#N)=C(N)Oc3n[nH]c(C)c32)cc1CN1CCN(c2ccc(F)cc2)CC1 (stereo not given) | 67%
CCOC(=O)N1CCN(C(=O)CN(c2ccc(C)c(C)c2)S(=O)(=O)c2ccccc2)CC1 | 124%
O=C(CCCC(=O)N(CC(=O)NC1CCCC1)Cc1ccccc1Cl)Nc1ccccn1 | 73.7%
COCCCNC(=O)c1c(F)c(F)c(F)c(F)c1F | 79.3%
COc1ccc(S(=O)(=O)N2CCC(C(=O)N3CCOCC3)CC2)cc1OC | 101%
COc1ccc(C2CC(c3ccc(C)cc3)Nc3nc(N)nn32)cc1 (stereo not given) | 102%
O=C(Nc1c(C(=O)N2CCCCC2)cnn1-c1ccccc1)c1ccco1 | 81.5%
O=C1CCCc2c1[nH]c1ccc(Br)cc21 | 94.5%
Cc1cc(C)c(NC(=O)CS(=O)CC(=O)Nc2cccnc2)c(C)c1 (stereo not given) | 79.8%
CCCCn1c(SCC(=O)N2CCC(C(=O)OCC)CC2)nc2cc(S(N)(=O)=O)ccc21 | 89.6%
O=C(NCc1cccs1)C1CCN(S(=O)(=O)c2ccc3c(c2)OCCO3)CC1 | 95.3%
Cc1ccn2cc(C(=O)NC3CCN(Cc4ccccc4)CC3)nc2c1 | 81%

Compound | viability
CCOC(=O)Cc1csc(NC(=O)Nc2ccccc2)n1 | 111%
CCOC(=O)CCc1c(C)c2ccc(OCc3nn[nH]n3)c(C)c2oc1=O | 91.2%
C=CCn1c(CSc2nc3ccccc3s2)nnc1SCC(=O)NCc1ccco1 | 125%
CC(=O)Nc1ccc(S(=O)(=O)Nc2cccc(NC(=O)C(C)(C)C)c2)cc1 | 84.7%
CCOC(=O)CNC(=O)CSc1nnc(-c2cccc(OC)c2)n1CC | 104%
CC1(C)CC(=O)C(C2=NC(C)(C)Cc3ccccc32)=C(O)C1 | 99.5%
CCCOC(=O)C1=C(C)NC2=C(C(=O)C(C(=O)OC)C(C)C2)C1c1ccc(N(C)C)cc1 (stereo not given) | 89%
CSc1nsc(SC)c1NC(=O)OC1CCCCC1 | 106%
Cc1ccc2nc(NC3=NCN(CCc4ccccc4)CN3)nc(C)c2c1 | 95.4%
CC(=O)Nc1cccc2c1[n+]([O-])c(C)c(C)[n+]2[O-] | 115%
CCCCNc1nc2c(c(=O)[nH]c(=O)n2C)n1CCOc1ccccc1 | 114%
CCS(=O)(=O)n1nc(-c2ccc(OC)cc2)nc1SC | 101%
O=C(COC(=O)c1ccc2c(c1)OCCO2)NCc1ccccc1 | 91.5%
CCOC(=O)Cn1c(SC)nc2sc3c(c2c1=O)CC(C)(C)OC3 | 93.7%
CCCC(=O)Nc1cc(OCC)c(NC(=O)NC2CCCCC2)cc1OCC | 128%
COc1ccccc1N1CCN(C(=O)c2ccc(S(=O)(=O)N3CCCCC3)cc2)CC1 | 123%
Fc1ccc(OCc2nn3c(Cn4nnc5ccccc54)nnc3s2)cc1 | 59.8%
O=C(CSc1nc(-c2ccco2)cc(C(F)(F)F)n1)N1CCc2ccccc2C1 | 113%
Cc1cccc(OCc2nnc(SCC(=O)N3CCN(C(=O)c4ccco4)CC3)n2C)c1C | 112%
CC(C)NS(=O)(=O)c1ccc(OCC(=O)Nc2ccc3c(c2)OCCO3)cc1 | 86.3%
CN1CCN(S(=O)(=O)c2ccc(NC(=O)c3ccco3)cc2)CC1 | 85.4%
CCOC(=O)Cc1csc(NC(=O)C(C)(C)C)n1 | 89.5%
CN(C)c1ccc(CNC23CN4CN(CN(C4)C2)C3)cc1 | 99%
O=C(CSc1nnnn1C1CCCC1)Nc1ccc2c(c1)OCCO2 | 42.5% (active)
O=C(CSc1nnc(Cc2ccccc2)n1-c1ccccc1)N1CCOCC1 | 87.4%
